Measurements from PubChem BioAssay (Tox21).
Values joined by “and” are separate entries in the source; they are usually repeats but may differ in a detail not shown here. Identical values can stand only once. Inconclusive results are not listed. Some structures have more than one record in an assay (separate samples or runs), and their calls can disagree. Active and inactive are the calls of the source. Unless noted, calls follow the shape of the dose curve; as a rule, active = well fitted curve in the direction sought with a large enough effect in the repeat runs; inconclusive = weak or mixed curves; inactive = no such curve, though single readings can be large; an effect the other way counts as inactive or inconclusive.

Key:
[1] = qHTS assay to identify small molecule agonists of the peroxisome proliferator-activated receptor delta (PPARd) signaling pathway - cell viability counter screen (AID 743211); also: nearly all actives have a fitted effect of over 55% in size; also: potency is read from the fitted curve at half-maximal effect
How it was run: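 Multiplexed format: after the 2 h room-temperature LiveBLAzer B/G FRET step, CellTiter-Glo was added to the same wells. Luminescence after 30 min gave cell viability; compound exposure was 17 h at 37C.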

[2] = molecular target: Peroxisome proliferator-activated receptor delta (Homo sapiens) (UniProt Q03181); test: qHTS assay to identify small molecule agonists of the peroxisome proliferator-activated receptor delta (PPARd) signaling pathway (AID 743212; calls by dose curve)
How it was run: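 A PPARd-bla HEK293H line with beta-lactamase under an Upstream Activator Sequence is treated with compounds at 37 C. Substrate loading for 2 h at room temperature precedes the fluorescence measurement.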

[3] = molecular target: Peroxisome proliferator-activated receptor delta (Homo sapiens) (UniProt Q03181); test: qHTS assay to identify small molecule antagonists of the peroxisome proliferator-activated receptor delta (PPARd) signaling pathway (AID 743215; active = well fitted inhibition curve with a large enough effect in the signal ratio in the repeat runs, not every such curve was filed as active; the % refers to the signal ratio;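 also: cells stimulated with agonist L165041 at 300 nM final during compound exposure; series mostly up to about 62 µM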)
How it was run: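 HEK293H UAS-bla, PPARd; agonist L165041 300 nM final with cpd in DMSO; 37 C 17 h; FRET substrate, RT 2 h; fluorescence intensity.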

[4] = qHTS assay to identify small molecule agonists of the farnesoid-X-receptor (FXR) signaling pathway - cell viability counter screen (AID 743218); also: nearly all actives have a fitted effect of over 45% in size; also: potency is read from the fitted curve at half-maximal effect
How it was run: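 Parallel cytotoxicity test: compound-treated (16 h, 37 C) HEK 293T FXR-bla reporter cells were lysed with CellTiter-Glo and luminescence recorded.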

[5] = molecular target: Bile acid receptor (Homo sapiens) (UniProt Q96RI1); test: qHTS assay to identify small molecule agonists of the farnesoid-X-receptor (FXR) signaling pathway (AID 743220; active = well fitted activation curve with a large enough effect in the signal ratio in the repeat runs, not every such curve was filed as active; the % refers to the signal ratio)
How it was run: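 Beta-lactamase reporter under UAS control in GeneBLAzer FXR HEK 293T cells (5000/well) measured with LiveBLAzer FRET substrate after 2 h at room temperature. Compound exposure lasted 16 h at 37C.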

[6] = qHTS assay to identify small molecule antagonists of the farnesoid-X-receptor (FXR) signaling pathway - cell viability counter screen (AID 743221; active = well fitted cell-killing curve with a large enough effect in the repeat runs, not every such curve was filed as active; also: nearly all actives have a fitted effect of over 50% in size; also: potency is read from the fitted curve at half-maximal effect)
How it was run: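 CellTiter-Glo, 30 min RT, luminescence; same wells as the LiveBLAzer FRET read. Cells: FXR-UAS-bla HEK 293T. Treatment: compound with chenodeoxycholic acid 50 uM final, 16 h at 37 C.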

[7] = qHTS assay to identify small molecule agonists of the vitamin D receptor (VDR) signaling pathway - cell viability counter screen (AID 743224); also: nearly all actives have a fitted effect of over 50% in size; also: potency is read from the fitted curve at half-maximal effect
How it was run: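 Plated VDR-bla cells (4 h, 37C) received compound, incubated 16 h, then LiveBLAzer substrate 2 h RT; CellTiter-Glo added afterwards, luminescence read at 30 min.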

[8] = qHTS assay to identify small molecule agonists of the endoplasmic reticulum stress response signaling pathway (AID 1159516; active = well fitted activation curve with a large enough effect in the signal ratio in the repeat runs, not every such curve was filed as active; the % refers to the signal ratio)
How it was run: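 An ESRE-bla HeLa cell assay: compounds were pin-transferred from DMSO onto overnight-plated cells and left 5 hr at 37 C. Substrate was then loaded for 2 hr at room temperature before reading fluorescence at 460 nm and 530 nm.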

[9] = qHTS assay to identify small molecule agonists of the endoplasmic reticulum stress response signaling pathway - cell viability counter screen (AID 1159517; calls by dose curve; also: nearly all actives have a fitted effect of over 50% in size; also: potency is read from the fitted curve at half-maximal effect)
How it was run: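 CellTiter-Glo was added to wells already read for beta-lactamase FRET, and luminescence was recorded 30 min later. Cells: ESRE-bla HeLa, 1,500 per well, compound exposure 5 hr at 37 C.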

[10] = qHTS assay to identify small molecule agonists of the AP-1 signaling pathway (AID 1159526; calls by dose curve)
[11] = molecular target: Retinoic acid receptor RXR-alpha (Homo sapiens) (UniProt P19793); test: qHTS assay to identify small molecule agonists of the RXR signaling pathway (AID 1159527; calls by dose curve; also: nearly all actives have a fitted effect of over 35% in size)
How it was run: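 Reporter activation is measured as beta-lactamase activity via FRET substrate cleavage (emission 460/530 nm) in HEK 293T cells expressing an RXR-alpha-driven bla construct, following 16 hr compound exposure at 37 C.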

[12] = molecular target: Vitamin D3 receptor (Homo sapiens) (UniProt P11473); test: qHTS assay to identify small molecule agonists of the vitamin D receptor (VDR) signaling pathway (AID 743222; calls by dose curve)
How it was run: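 In VDR-bla cells, compound-induced beta-lactamase expression is quantified by FRET substrate fluorescence. Treatment lasts 16 h at 37C; substrate develops 2 h at room temperature.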

[13] = molecular target: Vitamin D3 receptor (Homo sapiens) (UniProt P11473); test: qHTS assay to identify small molecule antagonists of the vitamin D receptor (VDR) signaling pathway (AID 743223; active = well fitted inhibition curve with a large enough effect in the signal ratio in the repeat runs, not every such curve was filed as active; the % refers to the signal ratio; also: potency is read from the fitted curve at half-maximal effect)
How it was run: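 After VDR-bla cells are plated and left 4 h at 37C, DMSO-dissolved compounds and 3 nM (final) calcitriol agonist are added. Incubation continues 16 h at 37C; FRET beta-lactamase substrate then develops 2 h at room temperature.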

[14] = qHTS assay to identify small molecule antagonists of the vitamin D receptor (VDR) signaling pathway - cell viability counter screen (AID 743225); also: nearly all actives have a fitted effect of over 50% in size; also: potency is read from the fitted curve at half-maximal effect
How it was run: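 Cytotoxicity toward the VDR-bla HEK 293T line was scored by ATP-based CellTiter-Glo luminescence, read in the wells already used for the beta-lactamase readout after 16 h compound treatment under 3 nM 1-alpha,25-dihydroxyvitamin D3 stimulation.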

[15] = qHTS assay to identify small molecule antagonists of the retinoid-related orphan receptor gamma (ROR-gamma) signaling pathway - cell viability counter screen (AID 1159520); also: nearly all actives have a fitted effect of over 50% in size; also: potency is read from the fitted curve at half-maximal effect
How it was run: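 Tet-on ROR gamma CHO cells (1,000/well) were plated 4 hr, given compounds in DMSO for 2 hr at 37 C, then induced with 1 uM final doxycycline for 16 hr. Viability was read as ATP by CellTiter-Glo luminescence after 30 min.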

[16] = molecular target: Nuclear receptor ROR-gamma (Homo sapiens) (UniProt P51449); test: qHTS assay to identify small molecule antagonists of the retinoid-related orphan receptor gamma (ROR-gamma) signaling pathway (AID 1159521; also: nearly all actives have a fitted effect of over 50% in size; also: potency is read from the fitted curve at half-maximal effect)
How it was run: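 Readout: ONE-Glo luciferase luminescence, 30 min at room temperature. System: Tet-on RORγ CHO, RORE-LUC. Sequence: compound 2 h, doxycycline 1 uM final, 16 h at 37 C.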

[17] = qHTS assay to identify small molecule agonists of the AP-1 signaling pathway - cell viability counter screen (AID 1159525; calls by dose curve; also: nearly all actives have a fitted effect of over 55% in size; also: potency is read from the fitted curve at half-maximal effect)
How it was run: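 ME-180 AP-1-bla, 2500 cells/well, Opti-MEM + 0.5% dialyzed FBS; overnight 37 °C; cpd 15-pt titration, 5 h 37 °C; CellTiter-Glo 30 min RT; luminescence read; normalised to TOAB and DMSO controls.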

[18] = qHTS assay to identify small molecule antagonists of the peroxisome proliferator-activated receptor delta (PPARd) signaling pathway - cell viability counter screen (AID 743213); also: nearly all actives have a fitted effect of over 50% in size; also: potency is read from the fitted curve at half-maximal effect
How it was run: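 In this counter screen, HEK293H cells carrying a UAS-beta-lactamase reporter are co-treated with test compounds and 300 nM L165041 (final) for 17 h at 37 C; cell viability is quantified by CellTiter-Glo luminescence.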

[19] = molecular target: Bile acid receptor (Homo sapiens) (UniProt Q96RI1); test: qHTS assay to identify small molecule antagonists of the farnesoid-X-receptor (FXR) signaling pathway (AID 743217; active = well fitted inhibition curve with a large enough effect in the signal ratio in the repeat runs, not every such curve was filed as active; the % refers to the signal ratio)
How it was run: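 GeneBLAzer FXR-UAS-bla HEK 293T, CDCA-stimulated (50 uM final). Compound treatment 16 h, 37 °C. Detection: beta-lactamase cleavage of B/G FRET substrate, fluorescence.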

Measured: Potency

Sequence of Bile acid receptor (Homo sapiens) (Q96RI1 whole entry, looked up): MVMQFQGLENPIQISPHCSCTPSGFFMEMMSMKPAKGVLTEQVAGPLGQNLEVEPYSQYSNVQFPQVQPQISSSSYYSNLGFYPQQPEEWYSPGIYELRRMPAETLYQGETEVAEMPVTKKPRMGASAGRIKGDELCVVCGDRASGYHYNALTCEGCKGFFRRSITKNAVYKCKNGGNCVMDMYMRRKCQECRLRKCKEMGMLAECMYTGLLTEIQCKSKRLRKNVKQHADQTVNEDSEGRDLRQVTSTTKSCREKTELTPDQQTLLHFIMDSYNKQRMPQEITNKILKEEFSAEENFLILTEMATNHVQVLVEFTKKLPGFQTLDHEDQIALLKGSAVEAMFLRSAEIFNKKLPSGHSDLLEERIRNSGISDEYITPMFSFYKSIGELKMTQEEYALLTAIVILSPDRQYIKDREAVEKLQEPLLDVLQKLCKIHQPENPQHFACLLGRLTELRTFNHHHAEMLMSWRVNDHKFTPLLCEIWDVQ
Sequence of Retinoic acid receptor RXR-alpha (Homo sapiens) (P19793 whole entry, looked up): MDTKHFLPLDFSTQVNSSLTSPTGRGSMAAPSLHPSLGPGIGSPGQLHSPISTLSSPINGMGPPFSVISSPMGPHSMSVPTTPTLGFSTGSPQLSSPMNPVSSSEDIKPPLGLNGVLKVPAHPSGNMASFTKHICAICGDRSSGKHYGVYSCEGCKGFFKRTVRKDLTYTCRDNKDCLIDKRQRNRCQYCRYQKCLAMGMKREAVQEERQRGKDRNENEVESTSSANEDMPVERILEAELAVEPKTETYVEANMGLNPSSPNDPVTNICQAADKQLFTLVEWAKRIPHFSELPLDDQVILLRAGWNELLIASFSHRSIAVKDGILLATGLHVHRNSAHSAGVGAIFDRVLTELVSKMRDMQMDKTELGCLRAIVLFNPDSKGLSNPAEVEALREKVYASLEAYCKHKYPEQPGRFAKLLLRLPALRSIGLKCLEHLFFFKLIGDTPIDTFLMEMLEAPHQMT
Sequence of Peroxisome proliferator-activated receptor delta (Homo sapiens) (Q03181 whole entry, looked up): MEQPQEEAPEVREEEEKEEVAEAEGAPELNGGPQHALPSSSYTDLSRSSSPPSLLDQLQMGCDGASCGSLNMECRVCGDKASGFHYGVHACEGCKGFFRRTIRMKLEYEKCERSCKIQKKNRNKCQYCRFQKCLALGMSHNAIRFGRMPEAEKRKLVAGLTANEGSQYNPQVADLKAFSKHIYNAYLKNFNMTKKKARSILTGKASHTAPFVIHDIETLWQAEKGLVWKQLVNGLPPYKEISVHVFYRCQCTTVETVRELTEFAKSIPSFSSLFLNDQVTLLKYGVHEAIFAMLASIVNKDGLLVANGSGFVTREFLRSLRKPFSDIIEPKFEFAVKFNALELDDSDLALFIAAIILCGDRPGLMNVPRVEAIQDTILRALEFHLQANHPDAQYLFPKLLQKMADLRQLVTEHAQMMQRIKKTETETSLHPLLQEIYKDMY
Sequence of Vitamin D3 receptor (Homo sapiens) (P11473 whole entry, looked up): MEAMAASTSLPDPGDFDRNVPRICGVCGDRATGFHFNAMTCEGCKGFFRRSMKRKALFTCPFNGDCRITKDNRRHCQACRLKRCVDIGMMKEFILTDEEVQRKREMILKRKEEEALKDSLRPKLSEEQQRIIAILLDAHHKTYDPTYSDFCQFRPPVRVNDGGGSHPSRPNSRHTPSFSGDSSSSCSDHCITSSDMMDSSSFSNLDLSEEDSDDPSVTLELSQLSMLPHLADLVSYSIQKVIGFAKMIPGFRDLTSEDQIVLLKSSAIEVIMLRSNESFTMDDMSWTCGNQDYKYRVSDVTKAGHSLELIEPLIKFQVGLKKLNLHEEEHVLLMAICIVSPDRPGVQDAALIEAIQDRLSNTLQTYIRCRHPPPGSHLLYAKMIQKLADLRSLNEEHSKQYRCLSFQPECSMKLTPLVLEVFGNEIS

O=S(=O)(O)c1ccc2nc(-c3ccccc3)[nH]c2c1
inactive: [2] | [3] | [4] | [5] | [8] | [10] | [11]
active: [1] 8.29 µM | [6] 7.39 µM | [7] 13.1 µM | [9] 46.6 µM

CCc1cc(C(C)(C)C)c(O)c(C(C)(C)C)c1
not listed: [11] | [18] | [19]
inactive: all other assays above

CCCN[C@H]1CCc2nc(N)sc2C1
not listed: [2] | [3] | [5] | [13] | [16] | [19]
inactive: all other assays above

Cc1cc(C(C)(C)C)c(O)c(C(C)(C)C)c1
43.8 µM (active) and inactive: [1]
not listed: [11] | [12] | [13] | [16] | [18]
inactive: all other assays above

CCN(CC)CCOc1ccc(/C(=C(\Cl)c2ccccc2)c2ccccc2)cc1
active: [1] 35.4 µM and 29.8 µM | [18] 39.7 µM | [4] 35.4 µM and 26.6 µM | [13] 31.6 µM | [7] 19.9 µM and 26.6 µM | [14] 22.3 µM and 21.3 µM | [15] 31.3 µM | [16] 19.7 µM and 26.6 µM | [17] 17.7 µM
inactive: [5] | [12]

Cc1ccc(-c2cc(C(F)(F)F)nn2-c2ccc(S(N)(=O)=O)cc2)cc1
inactive: [2] | [18] | [4] | [6] | [8] | [9]
active: [1] 54.9 µM | [14] 48.8 µM | [15] 60.9 µM and 54.5 µM | [17] 48.8 µM and 54.9 µM

O=C1Nc2ccccc2C1(c1ccc(O)cc1)c1ccc(O)cc1
not listed: [5] | [10] | [17] | [19]
inactive: all other assays above
